Experimental data from PubChem BioAssay (EPA / NIEHS).
Results filed as inconclusive are left out. Activity calls are given as the source filed them. How the source made its calls, unless noted: active means hit-call score of the fitted dose curve at least 0.9, where 1 is the maximum; inactive means score below 0.9.

Experiments:
TTR (gene 7276) = experiment: CCTE_GLTED_hTTR_0.5uM: CCTE's human Transthyretin (hTTR) Inhibition Assay, with 0.5uM TTR, Great Lakes Toxicology and Ecology Division (GLTED) Lab (AID 2284320)
Procedure, shortened: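 Cell-free displacement assay in which human TTR at 0.5 uM was incubated with test chemical for 2 h. Displacement of the ANSA probe was read by fluorescence at 380 nm excitation/475 nm emission. Loss of signal was fitted in the positive direction versus DMSO.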

[1] = CCTE_Mundy_HCI_iCellGluta_NOG_NeuronCount: CCTE's Neurite Outgrowth Assay in iCellGluta cells for Neuron Count, Mundy Lab (AID 2284340; active means hit-call score of the fitted dose curve at least 0.9, where 1 is the maximum;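 further: cells fixed about 48 h after compound addition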)
Procedure, shortened: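 Neuron count read by automated high-content imaging of Hoechst 33342 and betaIII-tubulin/Alexa Fluor-488 labelling in human iPSC glutamatergic neurons. Activity fitted relative to DMSO.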

[2] = CCTE_Mundy_HCI_iCellGluta_NOG_NeuriteCount: CCTE's Neurite Outgrowth Assay in iCellGluta cells for Neurite Count, Mundy Lab (AID 2284342; active means hit-call score of the fitted dose curve at least 0.9, where 1 is the maximum;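 further: chemical exposure about 48 hours starting 2 hours after plating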)
[3] = Tanguay_ZF_120hpf_MO24: Oregon State University Tanguay Lab 24 Hour Post-fertilization zebrafish Assay for Mortality (AID 2284389)
Procedure, shortened: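 Dechorionated wild-type zebrafish embryos, 1 per well, statically exposed from 6 hpf at 28C, 0.64% DMSO final. Mortality scored as binary present/absent at 24 hpf by brightfield microscopy, relative to DMSO.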

[4] = Tanguay_ZF_120hpf_AXIS: Oregon State University Tanguay Lab 120 Hour Post-fertilization zebrafish Assay for Axial Malformation (AID 2284398)
Procedure, shortened: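 Dechorionated 5D wild-type zebrafish embryos exposed statically, one per well, from 6 to 120 hpf at 28C, 0.64% DMSO. Axial malformation scored as present/absent by brightfield microscopy at 120 hpf; dead embryos not scored.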

[5] = Tanguay_ZF_120hpf_MORT: Oregon State University Tanguay Lab 120 Hour Post-fertilization zebrafish Assay for Mortality (AID 2284399)
Procedure, shortened: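 Dechorionated wild-type Tropical 5D zebrafish embryos, one per well from 6 hpf, static exposure to 120 hpf at 28C in sealed dark plates, 0.64% DMSO final. Mortality scored as binary by brightfield at 24 and 120 hpf.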

[6] = Tanguay_ZF_120hpf_EDEM: Oregon State University Tanguay Lab 120 Hour Post-fertilization zebrafish Assay for Edema Malformation (AID 2284400)
Procedure, shortened: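 Dechorionated Tropical 5D wild-type embryos, one per well, statically exposed from 6 to 120 hpf at 28C in 0.64% DMSO. Edema scored present/absent by brightfield microscopy at 120 hpf; dead embryos not scored; fit versus DMSO.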

[7] = CCTE_Padilla_ZF_Score.Craniofacial: CCTE's 144 Hour Post-fertilization zebrafish Assay Score for Craniofacial Malformation, Padilla Lab (AID 2284405)
Procedure, shortened: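 Wild-type zebrafish embryos (with chorions), one per well in 10% Hanks', were dosed at 6–8 hpf in sealed plates and kept at 26C. They were rinsed at 5 dpf. At 6 dpf two blinded assessors scored craniofacial malformations by brightfield stereomicroscopy.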

[8] = CCTE_Padilla_ZF_Score.Swim_bladder: CCTE's 144 Hour Post-fertilization zebrafish Assay Score for Swim Bladder Malformation, Padilla Lab (AID 2284408)
Procedure, shortened: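 Wild-type zebrafish embryos, one per well in 10% Hanks', dosed at 6–8 hpf, sealed, reared at 26C and rinsed at 5 dpf. Blinded assessors scored uninflated swim bladder by stereomicroscopy at 6 dpf, relative to DMSO.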

[9] = CCTE_Padilla_ZF_Score.Position: CCTE's 144 Hour Post-fertilization zebrafish Assay Score for Position, Padilla Lab (AID 2284409)
Procedure, shortened: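 Wild-type zebrafish embryos (with chorions) exposed singly from 6–8 hpf in sealed wells of Hanks' solution at 26C, rinsed at 5 dpf. At 6 dpf, blinded assessors scored abnormal water-column position by brightfield stereomicroscopy, relative to DMSO.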

[10] = CCTE_Padilla_ZF_Score.Living: CCTE's 144 Hour Post-fertilization zebrafish Assay Score for Viability, Padilla Lab (AID 2284410);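 further: larval death at 6 dpf judged by absent heartbeat or coagulation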
Procedure, shortened: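 Wild-type zebrafish embryos were exposed singly from 6–8 hpf in sealed wells of Hanks' solution at 26C, then rinsed at 5 dpf. At 6 dpf, blinded assessors scored mortality (no heartbeat or coagulation) by stereomicroscopy, fitted against DMSO.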

[11] = CCTE_Padilla_ZF_Score.General: CCTE's 144 Hour Post-fertilization zebrafish Assay Score for General Malformation, Padilla Lab (AID 2284411)
Procedure, shortened: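 Wild-type zebrafish embryos were plated singly at 6-8 hpf in 10% Hanks' and exposed in sealed wells at 26C until rinsed on 5 dpf. At 6 dpf two blinded assessors scored mortality, hatching and malformations by stereomicroscopy; gain-of-signal versus DMSO.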

[12] = CCTE_Padilla_ZF_Score.Tail: CCTE's 144 Hour Post-fertilization zebrafish Assay Score for Tail Malformation, Padilla Lab (AID 2284414)
Procedure, shortened: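 Wild-type zebrafish embryos, one per well in 200 uL 10% Hanks', dosed at 6-8 hpf, sealed, and kept at 26 C on a 14:10 h light cycle. Chemical was rinsed out at 5 dpf. Blinded brightfield scoring of tail defects followed at 6 dpf.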

[13] = CCTE_Padilla_ZF_Score.Blood_pooling: CCTE's 144 Hour Post-fertilization zebrafish Assay Score for Blood Pooling, Padilla Lab (AID 2284415)
Procedure, shortened: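 Wild-type outbred zebrafish embryos, one per well in 10% Hanks', exposed from 6–8 hpf in sealed plates at 26C on 14:10 h light:dark, rinsed at 5 dpf. Blinded stereomicroscope scoring of blood pooling at 6 dpf; gain-of-signal versus DMSO.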

[14] = CCTE_Deisenroth_5AR_NBTE_donor: CCTE's 5alpha-reductase NanoBRET Target Engagement Assay […], Deisenroth Lab (AID 2284319); settings: actives raise or lower the signal
Procedure, shortened: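 Donor NanoLuc luminescence at 460-20 nm is the read-out, serving artifact detection. Transiently expressed SRD5A2-NanoLuc in HEK293T; 5 h total chemical exposure, testosterone tracer added for the final 2 h; fitting bidirectional relative to DMSO baseline.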

[15] = CCTE_Deisenroth_5AR_NBTE_acceptor: CCTE's 5alpha-reductase NanoBRET Target Engagement Assay - Autofluorescence Screen, Deisenroth Lab (AID 2284321); settings: actives raise or lower the signal;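 further: compound fluorescence in the acceptor channel under 460 nm excitation flags autofluorescence artifacts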
Procedure, shortened: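 Chemicals diluted to a nominal 100 uM in DMSO were scanned at 460 nm excitation. Samples were read in three independent runs (n=3). Gain or loss of acceptor signal was fitted relative to DMSO.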

SRD5A2 (gene 6716) = experiment: CCTE_Deisenroth_5AR_NBTE_ratio: CCTE's 5alpha-reductase NanoBRET Target Engagement Assay - Ratio, Deisenroth Lab (AID 2284322); settings: actives raise or lower the signal
Procedure, shortened: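 Reverse-transfect HEK293T with pNLF1-C-SRD5A2, express 20 h. Pre-incubate cells with chemical 3 h (8-point series, 10 nM - 29.9 uM, duplicate). Add testosterone tracer, 2 h more. Add substrate/inhibitor, read donor and acceptor emission.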

[16] = CCTE_Padilla_ZF_Score.Spine: CCTE's 144 Hour Post-fertilization zebrafish Assay Score for Spine Malformation, Padilla Lab (AID 2284407)
Procedure, shortened: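 Wild-type zebrafish embryos, one per well in Hanks' solution, dosed at 6–8 hpf in sealed plates at 26C, 14:10 h light:dark; rinsed at 5 dpf. Two blinded assessors scored spinal defects by stereomicroscopy at 6 dpf; fitted versus DMSO.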

SERPINA7 (gene 6906) = experiment: CCTE_GLTED_hTBG: CCTE's human Thyroxine-binding Globulin (TBG) Inhibition Assay, Great Lakes Toxicology and Ecology Division (GLTED) Lab (AID 2284343; active means hit-call score of the fitted dose curve at least 0.9, where 1 is the maximum;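 further: active chemicals lower fluorescence versus DMSO baseline by displacing probe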)
Procedure, shortened: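 Cell-free binding assay in which human TBG is incubated with test chemical for 2 hours and displacement of the fluorescent probe ANSA is read at 380 nm excitation/475 nm emission. Activity is fitted against DMSO as the negative control.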

Measured: AC50

O=C(O)C(F)(F)C(F)(F)C(F)(F)OC(F)(C(F)(F)F)C(F)(F)F
active: TTR (gene 7276) 0.321 µM
not listed: [14] | [15] | SRD5A2 (gene 6716) | [16] | SERPINA7 (gene 6906)
inactive: all other assays above

CCN=c1cc2oc3cc(NCC)c(C)cc3c(-c3ccccc3C(=O)OCC)c-2cc1C
active: [14] 10 µM | [15] 0.603 µM | SRD5A2 (gene 6716) 6.06 µM

CCCCCCCCCCCCCC[P+](CCCC)(CCCC)CCCC
active: [14] 13.1 µM | SRD5A2 (gene 6716) 22.9 µM

CCCCCCCCCCCCC[N+](C)(C)Cc1ccccc1
active: [14] 18.2 µM | [15] 17.2 µM | SRD5A2 (gene 6716) 68.9 µM

O=C1C=CC(=O)N1c1ccccc1
active: [14] 50 µM | [15] 50 µM | SRD5A2 (gene 6716) 22.3 µM

O=C(O)CCC(F)(F)C(F)(F)C(F)(F)F
active: TTR (gene 7276) 17.6 µM
not listed: [14] | [15] | SRD5A2 (gene 6716) | SERPINA7 (gene 6906)
inactive: all other assays above

O=S(=O)(O)CCC(F)(F)C(F)(F)C(F)(F)C(F)(F)C(F)(F)C(F)(F)C(F)(F)C(F)(F)F
active: TTR (gene 7276) 8.98 µM | [5] 64.2 µM
not listed: [14] | [15] | SRD5A2 (gene 6716) | [16] | SERPINA7 (gene 6906)
inactive: all other assays above

NS(=O)(=O)C(F)(F)C(F)(F)C(F)(F)C(F)(F)C(F)(F)C(F)(F)F
active: TTR (gene 7276) 0.329 µM | [5] 11.1 µM | [7] 2.66 µM | [8] 2.66 µM | [9] 2.51 µM | [10] 4.62 µM | [11] 2.27 µM
inactive: [3] | [4] | [6] | [12] | [13]

NC(=O)C(F)(F)C(F)(F)C(F)(F)C(F)(F)C(N)=O
active: TTR (gene 7276) 44.1 µM
not listed: [14] | [15] | SRD5A2 (gene 6716) | [16] | SERPINA7 (gene 6906)
inactive: all other assays above

O=C(O)C(F)(F)C(F)(F)C(F)(F)OC(F)(F)F
active: TTR (gene 7276) 4.54 µM
not listed: [14] | [15] | SRD5A2 (gene 6716) | [16] | SERPINA7 (gene 6906)
inactive: all other assays above

O=S(=O)(Cl)C(F)(F)C(F)(F)C(F)(F)C(F)(F)C(F)(F)C(F)(F)C(F)(F)C(F)(F)F
inactive: [3] | [4] | [5] | [6] | [7] | [11] | [12] | [13]
active: TTR (gene 7276) 0.234 µM | [8] 12.1 µM | [9] 81.7 µM | [10] 88.8 µM

C=CC(=O)OCC(F)(F)C(F)(F)C(F)(F)COC(=O)C=C
active: TTR (gene 7276) 0.424 µM | [3] 29.3 µM | [5] 16.3 µM | [6] 20.9 µM | [10] 10 µM
not listed: [14] | [15] | SRD5A2 (gene 6716) | [16] | SERPINA7 (gene 6906)
inactive: all other assays above

CCCCCCCCCc1ccc(OCCO)cc1
active: [14] 40.3 µM | [15] 19.1 µM | SRD5A2 (gene 6716) 88.8 µM | SERPINA7 (gene 6906) 50 µM

O=C(O)C(F)(F)OC(F)(F)C(F)(F)OC(F)(F)C(F)(F)OC(F)(F)F
inactive: [7] | [8] | [9] | [10] | [11] | [12] | [13]
active: TTR (gene 7276) 0.23 µM | SERPINA7 (gene 6906) 18.6 µM
